Screening results deposited in PubChem BioAssay by The Scripps Research Institute Molecular Screening Center.
FBW7 act = human FBW7 E3 ligase activation, primary screen; Q969H0; AlphaScreen FBW7–phospho-cyclin E peptide binding, activator screen; normalized activity (activation), % at 26.1 µM; 650,000 tested, 0.13% active; AID 1259310; in the data active means normalized activity above about 1.9%;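 further: purified mutant Fbw7 with reduced substrate affinity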
GPR151 activ = activators of human GPR151; 650,000 tested, 1% active; PathHunter beta-arrestin GPR151 cells, luminescence; activation, % at 11.2 µM; AID 1508602; in the data active means activation above about 4.9%;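 further: 0% = median of compound wells and 100% = cells with positive control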
MITF primary = inhibitors of human MITF | O75030 | AlphaScreen MITF homodimerization, bead proximity signal | inhibition, % at 2.6 µM | 650,000 tested, 0.91% active | AID 1259374; in the data active means inhibition above about 50%;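 further: 0% = vehicle wells with protein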
TEAD-YAP block = TEAD-YAP interaction inhibition; inhibition, % at 9.12 µM; HEK-TIYL cells, TEAD-Gal4/YAP UAS-luciferase luminescence; 640,000 tested, 1.4% active; AID 1259422; in the data active means inhibition above about 32%;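 further: 0% = median of test compound wells and 100% = reference inhibitor wells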
GPR151 conf act = human GPR151 activation, confirmation screen; shares compounds with GPR151 activ; GPR151 PathHunter beta-arrestin cells, luminescence, 90 min; % of EA-reagent control over plate median; activation, % at 11.2 µM; 6,700 tested, under 10 active;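 active means mean percent activation across replicates above the confirmation screen cutoff of 4.91%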
GPR119 counter = counter-screen for GPR151 activators: effect on human GPR119. AID 1508611. GPR119 PathHunter beta-arrestin cells, luminescence, 90 min; 0 = compound-well median, 100 = enzyme-acceptor control. 6,700 tested, 0.3% active. activation, % at 11.2 µM. shares compounds with GPR151 activ;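 active means mean percent activation in the counterscreen above 29.09%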;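 further: counterscreen on off-target GPR119 to flag nonselective hits from the GPR151 activator screen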
* marks the source's active call; other numbers are inactive results; . = no result given. The list is not random: actives were taken first. Their share in the collection is about 3.5%.

SMILES	FBW7 act	GPR151 activ	MITF primary	TEAD-YAP block	GPR151 conf act	GPR119 counter
NS(=O)(=O)c1ccc(Nc2nccc(-c3ccc(N(S(=O)(=O)c4ccccc4)S(=O)(=O)c4ccccc4)cc3)n2)cc1	0	1	9	10	.	.
Nc1ccc(Oc2ccc(Br)cc2)cc1	0	11*	11	2	1	-5
OCCC1CN(Cc2ccncc2)CCN1Cc1ccccc1F (stereo not drawn)	0	6.6*	9	4	1	-6
CCOc1ccccc1C1NC(=O)N(C)C(C)=C1C(=O)OC (stereo not drawn)	0	6.0*	5	2	0	8
Cc1cncc2cccc(NC3CCCN(C(=O)c4cccc(Br)c4)C3)c12 (stereo not drawn)	0	-1	6	8	.	.
Cc1ccccc1-c1nnc2n1N=C(c1ccc(Cl)cc1)CS2	0	6.6*	4	3	0	5
CCN(CC)c1ccc(NC(=O)C2CC3CCCN3C23C(=O)Nc2ccccc23)c(C)c1 (stereo not drawn)	0	5.4*	-3	-2	0	5
CSc1ccc(CN2CCN(C(=O)c3ccccc3F)CC2)cc1	0	0	40	31	.	.
Cc1ccc(C(=O)OC2CC(C)CCC2C(C)C)cc1[N+](=O)[O-] (stereo not drawn)	0	0	13	8	.	.
COc1ccc(C)cc1N/C=C1/CCCCC1=O	0	1	-5	2	.	.
CN1CCN(CC(=O)N2c3ccccc3Sc3ccccc32)CC1	0	2	1	3	.	.
C/C(=N\Nc1ccc(C(F)(F)F)cn1)c1ccncc1	0	6.4*	-5	-28	0	-8
O=C(CN(Cc1ccccc1)S(=O)(=O)c1ccc(Br)cc1)Nc1ccccc1Cl	0	6.0*	-5	-2	1	4
COC(=O)c1ccc2c(c1)C(=O)/C(=C/c1ccccc1OC)O2	0	2	-2	-3	.	.
COc1ccc(N2C(=O)CSC2c2cccc(F)c2)c(OC)c1 (stereo not drawn)	0	-1	-25	3	.	.
CCOC(=O)c1sc(NC(=O)CSc2nnc(CNC(=O)Cc3ccccc3)n2-c2ccccc2OC)c(C(=O)OCC)c1C	0	-2	1	3	.	.
CCOC(=O)c1c(C)oc2ccc(N(C(=O)c3ccc(C)cc3)S(=O)(=O)c3ccc(C)cc3)cc12	0	5.0*	5	-7	1	-3
Cc1cccc(C(=O)O/N=C(\N)c2ccc([N+](=O)[O-])cc2)c1	0	5.6*	2	-7	0	4
CC1CCCCN1Cc1ccc(C(=O)NCc2cnc3ccccc3c2)c(=O)[nH]1 (stereo not drawn)	0	11*	-1	19	1	7
COc1ccc(C(=O)N2CCN(Cc3ccccc3)CC2)cc1	0	0	47	1	.	.
CC1CCCC(C)N1CC(O)COc1ccc(N)cc1 (stereo not drawn)	0	4.9*	-2	7	0	-5
O=C1CC(N2CCSCC2)C(=O)N1c1ccc(Cl)cc1 (stereo not drawn)	0	0	-10	-3	.	.
COC(=O)CNC(=O)CC(=O)OC	0	1	4	-1	.	.
CC1(C)Cc2ccccc2/C(=C/C(=O)C(=O)NCc2ccccc2)N1	0	6.6*	-21	2	0	0
N#Cc1cc2c(N)c(C(=O)Nc3ccc(F)cc3Cl)sc2nc1N	0	-1	21	-13	.	.
SMILES	FBW7 act	GPR151 activ	MITF primary	TEAD-YAP block	GPR151 conf act	GPR119 counter
Cc1ccc(C)n1-c1ccc(-c2ccnc(-c3ccncc3)n2)cc1	0	5.4*	6	4	0	0
O=C(NCC1CCCO1)c1cc(Br)ccc1Cl (stereo not drawn)	0	3	3	12	.	.
COc1cc(Nc2cc(NC3CCN(Cc4ccccc4)CC3)nc(N)n2)cc(OC)c1OC	0	1	8	-8	.	.
CCC(Sc1nc2ccccc2c(=O)n1Cc1ccccc1OC)C(=O)NCc1cccnc1 (stereo not drawn)	0	-1	-2	-8	.	.
Cc1ccc(NC(=O)C(C)N2C(=O)c3ccccc3C2=O)cc1C (stereo not drawn)	0	6.3*	-2	3	0	-8
CC(=O)Nc1cccc(-c2csc(Nc3ccccc3Cl)n2)c1	0	5.0*	1	-67	0	5
